Screening data deposited in PubChem BioAssay by National Center for Advancing Translational Sciences (NCATS).
HT1080 IDH1KD tx – toxicity to HT-1080 IDH1 knockdown cells (counter line) | AID 686971 | actives 2% (n = 360,000) | HT-1080 IDH1 knockdown viability, ATP luminescence, 48 h | Potency, µM (titrated, usually from 46.1 µM), actives largely listed as cytotoxic
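Knockdown cells (IDH1KD HT-1080) received compounds 2 h after plating at 750 cells/well and were kept 48 h at 37 °C in 5% FBS RPMI. A CellTiter-Glo luminescence read gave % activity for curve fitting.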
HT1080-NT tox – kills 2HG-producing HT-1080-NT fibrosarcoma cells | HT-1080-NT fibrosarcoma viability, CellTiter-Glo ATP luminescence, 48 h | AID 686970 | Potency, µM (titrated, usually from 46.1 µM), most hits filed as cytotoxic | actives 1.6% (n = 360,000);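 further: NT is the 2HG producing partner of a matched IDH1 knockdown line; nearly all actives have a fitted effect of over 55% in size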
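Toxicity toward the 2HG-producing NT line was scored as %Activity, normalised to DMSO and no-cell wells, from CellTiter-Glo luminescence after 48 hours' treatment.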
KB-3-1 tox – kills parental KB-3-1 adenocarcinoma cells | KB-3-1 viability, CellTiter-Glo ATP luminescence, 72 h | actives 1.4% (n = 400,000) | Potency, µM (doses to about 46.1 µM), most hits filed as cytotoxic; further: nearly all actives have a fitted effect of over 60% in size
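Cells are dispensed, compounds pinned in, plates held at 37 °C for 72 h, then CellTiter-Glo is added and luminescence read after 10 minutes. Cell line: parental KB-3-1 in phenol-red-free DMEM, 10% FBS.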
KB-V1 MDR tox – KB-V1 MDR subline cytotoxicity. KB-V1 MDR cells viability, CellTiter-Glo, 72 h. Potency, µM (top dose mostly 46.1 µM), hits mostly cytotoxic. actives 3.4% (n = 400,000); further: nearly all actives have a fitted effect of over 60% in size
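qHTS viability screen in drug-selected KB-V1 MDR cells: 72 h compound treatment at 37 degrees C, ATP luminescence end point.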
Numbers stand for hits. Hits are enriched below; roughly 5.7% of the tested compounds scored in any of these assays. The call rests on the fitted dose curve; in most records, active means well fitted curve in the direction sought with a large enough effect; inconclusive means small, poorly fitted or top-dose-only effect, or another doubt; inactive means no such curve, though single readings can be large; an effect the other way counts as inactive or inconclusive.

How did COc1ccc(N(C(=O)CCl)C(C(=O)NCCc2ccccc2)c2cccs2)cc1 (configuration not stated) do in these assays?
HT1080 IDH1KD tx: 1.6µM; HT1080-NT tox: 2.1µM; KB-3-1 tox: 7.3µM; KB-V1 MDR tox: 18µM

Results for CCCCCCCC[n+]1cccc2c3ccccc3ccc21 ?
HT1080 IDH1KD tx: 8.2µM; HT1080-NT tox: 12µM; KB-3-1 tox: inconclusive; KB-V1 MDR tox: inactive

How did O=C(CSc1nc(-c2ccccc2)nn1C(=O)c1ccccc1)Nc1cccc([N+](=O)[O-])c1 do in these assays?
HT1080 IDH1KD tx: inactive; HT1080-NT tox: inactive; KB-3-1 tox: inconclusive; KB-V1 MDR tox: 21µM

What do the screens show for `CC1CCCCN1C(=O)CSc1c2c(nc3cc(Cl)ccc13)CCCC2` (configuration not stated)?
KB-3-1 tox: inactive; KB-V1 MDR tox: inactive

Results for CC(=O)c1ccc(NS(=O)(=O)c2ccc(-n3cccn3)cc2)cc1 ?
KB-3-1 tox: inactive; KB-V1 MDR tox: inactive

Results for Nc1ccc2nc(-c3ccccc3)sc2c1 ?
HT1080 IDH1KD tx: inconclusive; HT1080-NT tox: inconclusive; KB-3-1 tox: 16.4µM; KB-V1 MDR tox: inconclusive

What do the screens show for `O=C(CCl)Nc1ccc(S(=O)(=O)Nc2nccs2)cc1`?
HT1080 IDH1KD tx: 13µM; HT1080-NT tox: inconclusive; KB-3-1 tox: inconclusive; KB-V1 MDR tox: inconclusive

How did CCOC(=O)C1=CCC(c2cccc(Cl)c2)N(S(=O)(=O)c2ccc(C)cc2)C1 (configuration not stated) do in these assays?
HT1080 IDH1KD tx: inconclusive; HT1080-NT tox: inactive; KB-3-1 tox: inactive; KB-V1 MDR tox: inconclusive

What do the screens show for `C[C@@H](c1ccccc1)N1C[C@H](COCc2ccccc2)Oc2cc(N3CC[C@@H](N(C)C)C3)ccc2S1(=O)=O`?
HT1080 IDH1KD tx: inconclusive; HT1080-NT tox: inconclusive; KB-3-1 tox: inactive; KB-V1 MDR tox: inconclusive

Results for COc1cc2nc(N3CCCCC3)nc(NC3CCN(Cc4ccccc4)CC3)c2cc1OC ?
HT1080 IDH1KD tx: 10µM; HT1080-NT tox: 14µM

What do the screens show for `N=c1ccn(Cc2ccccc2Cl)cc1`?
HT1080 IDH1KD tx: inactive; HT1080-NT tox: inactive; KB-3-1 tox: inconclusive; KB-V1 MDR tox: inconclusive

Results for CN(C)CCCN(C(=O)c1ccc(Cl)s1)c1nc2cc3c(cc2s1)OCO3 ?
HT1080 IDH1KD tx: inconclusive; HT1080-NT tox: 18µM; KB-3-1 tox: inactive; KB-V1 MDR tox: inactive

What do the screens show for `O=C(Oc1ccccc1F)c1nc(SCc2ccccc2F)ncc1Cl`?
KB-3-1 tox: inactive; KB-V1 MDR tox: inactive

What do the screens show for `CCCCc1c(-c2cccc(F)c2)ncn1CCc1ccccc1OC`?
HT1080 IDH1KD tx: inconclusive; HT1080-NT tox: inconclusive; KB-3-1 tox: inconclusive; KB-V1 MDR tox: 12µM

What do the screens show for `O=C(CNC(=S)N(CCCN1CCOCC1)Cc1cccs1)NCCCN1CCOCC1`?
HT1080 IDH1KD tx: inactive; HT1080-NT tox: inactive; KB-3-1 tox: inactive; KB-V1 MDR tox: inactive

Results for COc1ccccc1C(=O)Nc1cc2c(cc1N1CCOCC1)n(C)c(=O)n2C ?
KB-3-1 tox: inactive; KB-V1 MDR tox: inactive

How did O=C(NC1CCCCC1)[C@@H]1CC=C[C@@H]2CCN(Cc3ccc(Cl)c(Cl)c3)C(=O)[C@@H]21 do in these assays?
KB-3-1 tox: inactive; KB-V1 MDR tox: inactive

What do the screens show for `Cc1c(C(=O)OC2CCCCC2)[nH]c2c1C(=O)CC(c1ccc(C(C)(C)C)cc1)C2` (configuration not stated)?
KB-3-1 tox: inactive; KB-V1 MDR tox: inactive

What do the screens show for `Cc1ccc(S(=O)(=O)CCC(=O)Nc2ccc(Br)cc2C)cc1`?
KB-3-1 tox: inactive; KB-V1 MDR tox: inactive

How did CCS(=O)(=O)N1Cc2ccccc2CC1C(=O)Nc1nnc(SCc2ccc(F)cc2)s1 (configuration not stated) do in these assays?
HT1080 IDH1KD tx: inactive; HT1080-NT tox: inactive; KB-3-1 tox: inactive; KB-V1 MDR tox: 4.1µM

Results for COc1ccc2sc(N(CCCN(C)C)C(=O)c3ccc(S(=O)(=O)N4CCCc5ccccc54)cc3)nc2c1 ?
HT1080 IDH1KD tx: inactive; HT1080-NT tox: inactive; KB-3-1 tox: inactive; KB-V1 MDR tox: 21µM

Results for O=C(O)c1ccc(/C=C2\SC(=S)N(Nc3ccccc3)C2=O)cc1 ?
HT1080 IDH1KD tx: 4.6µM; HT1080-NT tox: inconclusive; KB-3-1 tox: inactive; KB-V1 MDR tox: inactive

How did CCC(C)Nc1c2c(nc3c(-c4ccccc4)c(C)nn13)CCC2 (configuration not stated) do in these assays?
HT1080 IDH1KD tx: inconclusive; HT1080-NT tox: inactive; KB-3-1 tox: inactive; KB-V1 MDR tox: 9.2µM

What do the screens show for `Cc1ccc(OCC(=O)N2CCN(c3nnc(-c4ccccc4)c4ccccc34)CC2)cc1`?
HT1080 IDH1KD tx: inconclusive; HT1080-NT tox: inconclusive; KB-3-1 tox: inconclusive; KB-V1 MDR tox: 4.1µM

How did O=[N+]([O-])c1cccc(-c2c[n+]3c(n2-c2ccccc2)SCC3)c1 do in these assays?
HT1080 IDH1KD tx: inactive; HT1080-NT tox: inactive; KB-3-1 tox: inactive; KB-V1 MDR tox: inactive

Results for C[C@]12CC[C@H]3C(=CCc4cc(O)ccc43)[C@@H]1CCC2=O ?
HT1080 IDH1KD tx: inactive; HT1080-NT tox: inconclusive; KB-3-1 tox: inconclusive; KB-V1 MDR tox: 8.2µM

How did COc1ccc(CCN(C(=O)C(F)(F)F)C(C(=O)NC2CCCC2)c2cccs2)cc1OC (configuration not stated) do in these assays?
HT1080 IDH1KD tx: inactive; HT1080-NT tox: inactive; KB-3-1 tox: inactive; KB-V1 MDR tox: 9.2µM

Results for CC(=O)NC(c1cccc([N+](=O)[O-])c1)c1ccc2cccnc2c1O (configuration not stated) ?
HT1080 IDH1KD tx: inconclusive; HT1080-NT tox: inconclusive; KB-3-1 tox: 3.66µM; KB-V1 MDR tox: inconclusive

Results for COc1ccccc1NS(=O)(=O)c1cccc(NC(=O)c2ccc3ccccc3n2)c1 ?
HT1080 IDH1KD tx: inactive; HT1080-NT tox: inactive; KB-3-1 tox: inconclusive; KB-V1 MDR tox: 2.6µM

Results for O=Nc1c(-c2c(O)[nH]c3cc(Br)ccc23)[nH]c2ccccc12 ?
HT1080 IDH1KD tx: 8.2µM; HT1080-NT tox: 5.2µM; KB-3-1 tox: inconclusive; KB-V1 MDR tox: 21µM

Results for Cn1c(Cl)c(C(=O)Nc2ccc(Cl)cc2)c2ccccc21 ?
HT1080 IDH1KD tx: inactive; HT1080-NT tox: inactive; KB-3-1 tox: 8.2µM; KB-V1 MDR tox: 20.6µM

How did CC(=O)c1cccc(NC(=O)CSc2ncc3c(n2)-c2cc(Cl)ccc2N(Cc2ccccc2)S3(=O)=O)c1 do in these assays?
KB-3-1 tox: inactive; KB-V1 MDR tox: inactive

Results for O=C(NC(Cc1c[nH]c2ccccc12)C(=O)O)c1cccs1 (configuration not stated) ?
HT1080 IDH1KD tx: inactive; HT1080-NT tox: inactive; KB-3-1 tox: inactive; KB-V1 MDR tox: inactive

What do the screens show for `CCCCCc1c(-c2cccc(OC)c2)ncn1CCc1ccccc1OC`?
HT1080 IDH1KD tx: inconclusive; HT1080-NT tox: 21µM; KB-3-1 tox: inconclusive; KB-V1 MDR tox: 16µM

What do the screens show for `Fc1cccc(NCc2ccccc2-c2nnc(-c3ccccc3Cl)o2)c1`?
KB-3-1 tox: inactive; KB-V1 MDR tox: inactive

How did O=P(NCc1ccccc1)(OCc1ccccc1)OCc1ccccc1 do in these assays?
HT1080 IDH1KD tx: inactive; HT1080-NT tox: inactive; KB-3-1 tox: inactive; KB-V1 MDR tox: 9.2µM

Results for CC(C)C[C@H]1CNC(=S)N1CC1CCCN1C[C@H](CC(C)C)N1C[C@H](Cc2ccc(O)cc2)N(CC2CCCCC2)C1=S (some centres not stated) ?
HT1080 IDH1KD tx: inactive; HT1080-NT tox: inactive; KB-3-1 tox: inconclusive; KB-V1 MDR tox: inconclusive
